Compound activity as filed in PubChem.
Shown are actives, neighbours in structure and some others; about 3.4% of the full set was active somewhere.
PP5 inh: PP5 phosphatase inhibitors, primary screen, biochemical, fluorescence. Serine/threonine-protein phosphatase 5 (Homo sapiens), P53041. purified PP5c, OMFP substrate fluorescence. inhibition, % at 6.7 µM. 0.18% of 320,000 active;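 active = inhibition above the campaign's mean inhibition across all tested compounds plus 3 SD, cut at about 9.5% in these data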
pPAFAH inh: pPAFAH enzyme inhibitors, primary screen, biochemical, fluorescence polarization, human | AID 463082, 2010 | recombinant pPAFAH, FP-rhodamine probe fluorescence polarization | inhibition, % at 3.39 µM | 1.5% of 330,000 active;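 active = inhibition above the mean inhibition across the screen plus 3 SD, cut at about 25% in these data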;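 also: inhibitors block binding of the rhodamine activity-based probe so polarization drops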
PAFAH1B2 inh: PAFAH1B2 enzyme inhibitors, primary screen, biochemical, fluorescence polarization, human. Platelet-activating factor acetylhydrolase IB subunit alpha2 (Homo sapiens), P68402. recombinant PAFAH1B2, FP-rhodamine activity probe. inhibition, % at 3.39 µM. 1.2% of 340,000 active;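 active = inhibition above the mean of all tested compounds plus 3 SD, cut at about 24% in these data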
Target sequence (P68402 whole entry, looked up): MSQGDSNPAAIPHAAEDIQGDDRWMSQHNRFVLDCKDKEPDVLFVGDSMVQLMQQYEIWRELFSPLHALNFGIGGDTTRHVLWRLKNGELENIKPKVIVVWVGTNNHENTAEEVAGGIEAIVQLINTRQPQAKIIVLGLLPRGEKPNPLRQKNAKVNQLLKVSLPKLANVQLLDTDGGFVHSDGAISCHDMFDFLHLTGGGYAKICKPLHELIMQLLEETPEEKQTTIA
PP1 counter: PP1-alpha phosphatase inhibitors, primary screen, counter-screen for PP5 inhibitor project, biochemical, fluorescence, OMFP substrate, single point. Serine/threonine-protein phosphatase PP1-alpha catalytic subunit (Homo sapiens), P62136. purified PP1alpha. inhibition, % at 6.7 µM. 0.9% of 320,000 active. AID 2235, 2010;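 active = inhibition above the mean inhibition of all tested compounds plus 3 SD, computed separately for each screening campaign, cut at about 15% in these data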
PAFAH1B3 FP inh: PAFAH1B3 enzyme inhibitors, primary screen, biochemical, fluorescence polarization, human. Platelet-activating factor acetylhydrolase IB subunit alpha1 (Homo sapiens), Q15102. recombinant PAFAH1B3, FP-rhodamine probe. inhibition, % at 3.39 µM. 0.28% of 340,000 active;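 active = inhibition above the screen-wide average of all tested compounds plus 3 SD, cut at about 25% in these data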
Target sequence (Q15102 whole entry, looked up): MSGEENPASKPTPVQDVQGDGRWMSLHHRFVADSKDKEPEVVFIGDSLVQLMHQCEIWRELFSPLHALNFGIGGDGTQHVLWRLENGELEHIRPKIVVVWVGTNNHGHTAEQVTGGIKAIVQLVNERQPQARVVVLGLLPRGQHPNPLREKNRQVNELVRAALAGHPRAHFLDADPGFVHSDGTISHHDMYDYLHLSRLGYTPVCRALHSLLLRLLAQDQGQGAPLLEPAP
PAFAH2 inh: PAFAH2 enzyme inhibitors, primary screen, biochemical, fluorescence polarization, human; Platelet-activating factor acetylhydrolase 2, cytoplasmic (Homo sapiens), Q99487; 0.99% of 340,000 active; AID 492956, 2010; recombinant PAFAH2, FP-rhodamine activity probe; inhibition, % at 3.39 µM;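 active = inhibition above the mean over all tested compounds plus 3 SD, cut at about 30% in these data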;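 also: inhibitors block probe labeling of enzyme so polarization drops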
Numbers stand for hits; i = inactive; nt = not tested or not shown.

SMILES	PP5 inh	pPAFAH inh	PAFAH1B2 inh	PP1 counter	PAFAH1B3 FP inh	PAFAH2 inh
CCOc1ccc(/C=C/c2nc(C#N)c(NCCCOC)o2)cc1	i	28.2	i	i	i	i
COCCCNC(=O)COC(=O)c1ccc(-c2nc3ccccc3s2)s1	i	27.7	i	i	i	i
CC(C)N(Cc1ccccc1)C(=O)CN1C(=O)COc2ccc(S(=O)(=O)NC3CCCC3)cc21	i	i	i	i	i	i
CC(=O)N1N=C(c2cccc(Cl)c2)OC1c1ccc(C(C)C)cc1 (stereo not drawn)	i	i	i	i	i	i
COC(=O)c1ccccc1NCc1cc(=O)oc2cc(O)c(O)cc12	i	82	44	i	i	31
O=C(NNc1nc(-c2ccccc2)c2cc(Br)ccc2n1)c1ccc(S(=O)(=O)N2CCCCC2)cc1	i	i	i	i	i	i
COc1ccc(NC(=O)c2c(NC(=O)CCC(=O)O)sc3c2CCCCC3)cc1	i	i	i	i	i	i
CC1Cc2ccccc2N1S(=O)(=O)c1cccc(C(=O)OCC(=O)NC2CCS(=O)(=O)C2)c1 (stereo not drawn)	i	i	26	i	i	i
COc1cc(C(=O)OCC(=O)NCCC2=CCCCC2)cc(OC)c1OC	nt	nt	i	nt	i	i
Nc1ccc(NC(=O)c2ccccc2)c2c1C(=O)c1ccccc1C2=O	i	i	i	i	i	i
Cc1ccc(S(=O)(=O)NCCC(=O)Nc2ccc(Cl)c(Cl)c2)cc1C	i	i	25	i	i	i
Cc1cc(C)cc(C(=O)OCC(=O)NC(=O)NC2CCCC2)c1	i	i	i	i	i	i
Nc1nc(SCC(=O)N2CCCC2)[nH]c(=O)c1-c1ccccc1	i	i	i	i	i	i
O=C(COC(=O)c1ccc2ccccc2n1)Nc1ncc(C(F)(F)F)cc1Cl	i	26	i	i	i	i
Cc1ccc(O)c(N=CC2=C(O)c3ccccc3C2=O)c1	i	30.2	i	i	i	i
COc1ccc2c(c1)c(/C=N/Nc1ccc(C(=O)O)cc1)c(C)n2C	i	25	i	i	i	i
O=C(c1ccccc1S(=O)(=O)NCC(O)COc1ccc([N+](=O)[O-])cc1)N1CCCCC1 (stereo not drawn)	i	i	i	i	i	i
COc1ccc(NC(=O)CCC(=O)c2ccc(-c3ccccc3)cc2)cc1	i	i	i	15.7	i	i
CC(C)c1ccccc1-n1c(SCC(=O)N2CCN(c3ccccc3)CC2)nnc1-c1cccnc1	i	i	i	i	i	i
C=CCn1c(SCC(=O)c2cccs2)nc2sc(C)cc2c1=O	i	25	i	i	i	i
CC1=C(C(=O)OCc2ccccc2)C(c2ccc(C(C)(C)C)cc2)NC(=O)N1CCCCCC(=O)O (stereo not drawn)	i	25	i	i	i	i
CC1CCN(S(=O)(=O)c2ccc(NC(=O)CN3CCCCCC3)cc2)CC1	i	i	30.2	i	i	i
NC(=O)[C@H](Cc1cc2ccccc2s1)NC(=O)[C@@H]1CC2(CC(c3cccc(NC(=O)[C@@H]4CCC(=O)N4)c3)=NO2)CN1C(=O)/C=C/Sc1ccccc1 (stereo partly drawn)	i	i	i	17	i	i
COc1ccc(C)cc1NC(=O)CN1CCN(S(=O)(=O)c2ccc(Br)cc2)CC1	i	i	27.7	i	i	i
NC(=O)[C@H](Cc1cc2ccccc2s1)NC(=O)[C@@H]1CC2(CC(c3cccc(NC(=O)[C@@H]4CCC(=O)N4)c3)=NO2)CN1C(=O)c1ccccc1 (stereo partly drawn)	i	i	i	i	i	i
SMILES	PP5 inh	pPAFAH inh	PAFAH1B2 inh	PP1 counter	PAFAH1B3 FP inh	PAFAH2 inh
Cc1cc(NC(=O)c2cc(-c3ccc(O)cc3)on2)no1	i	i	i	i	i	i
O=C(COC(=O)Cc1ccc(Br)cc1)NC1CCCCCC1	i	26.8	27.3	i	i	i
Cc1cc(/C=N/n2cnnc2)c(C)n1-c1ccc(Cl)cc1	i	i	i	i	i	i
Cc1ccc(CN2CCSc3ccc(C(=O)NCC4CCCO4)cc32)cc1 (stereo not drawn)	i	33.4	i	i	i	i
O=C(CN1CCN(S(=O)(=O)c2ccc(Br)cc2)CC1)Nc1ccc(F)cc1	i	i	28.2	i	i	i
Oc1ccccc1CNc1cccc2cccnc12	i	33.5	i	i	i	i
CC1=C(C(=O)Nc2cccc(F)c2)C(c2ccsc2)C2=C(CC(C)(C)CC2=O)N1 (stereo not drawn)	i	i	i	i	i	i
O=C(NC(Nc1nc2ccc([N+](=O)[O-])cc2s1)(C(F)(F)F)C(F)(F)F)c1cccnc1	i	i	i	i	i	i
CC(=O)NCc1ccc(C(=O)COC(=O)COc2ccccc2)s1	i	i	i	i	i	i
Cc1nn(-c2ccccc2)c(Cl)c1/C=C1\SC(=S)N(CCCCCC(=O)O)C1=O	i	27.9	i	16.4	i	i
O=C(C[n+]1cc(-c2ccc(Cl)cc2)n2c1CCC2)Nc1nc(-c2ccccc2)cs1	i	i	i	15.6	i	i
C/C(CC(=O)Nc1ccc(OCc2ccccc2)cc1)=N\NC(=O)C(=O)Nc1ccccc1C	i	i	i	16	i	i
Cn1nccc1C(=O)OCC(=O)Nc1ccc(S(N)(=O)=O)cc1	i	i	i	i	i	i
COc1ccc(NS(=O)(=O)c2cc3c(cc2C)N(C)CCO3)cc1	i	i	i	i	i	i
COc1ccccc1OCCCOc1cccc(/C=C2\SC(=O)NC2=O)c1	i	i	i	16	i	i
COc1cc(N)c(Cl)cc1C(=O)OCC(=O)NCC1CCCO1 (stereo not drawn)	nt	i	i	nt	i	i
COc1ccc(CCNC(=O)c2ccc(CSc3ccccc3)o2)cc1	i	25	i	i	i	i
O=C(O)Cc1c[nH]c2ccccc12	i	i	i	i	i	i
COc1cc(OC)cc(-c2c(C#Cc3ccsc3)c3cc(-c4ccc(OC)c(F)c4)ccc3n2C)c1	nt	i	i	nt	i	i
CS(=O)(=O)c1ccccc1C(=O)Nc1cc2c(cc1C(=O)O)OCCCO2	i	i	i	i	i	i
CC(CC(=O)Nc1ccc2c(c1)OCO2)c1ccccc1 (stereo not drawn)	i	i	i	i	i	i
CCOc1ncccc1C(=O)OCC(=O)Nc1ccc(C(C)C)cc1	i	30	i	i	i	51
COc1ccc(CNC(=O)CSc2nnc(NC(=O)C3CC3)s2)cc1	i	i	i	i	i	i
CSc1cccc(NC(=O)/C=C/c2ccco2)c1	i	25	i	i	i	i
COc1ccc(C(=O)c2sc3nc(-c4ccc(OC)cc4)ccc3c2N)cc1	i	i	i	i	i	i
CCOc1ccc(NC(=O)CNC(=O)c2ccc(OC)cc2)cc1	i	i	i	i	i	i
COc1cc(C2C(C#N)=C(N)Oc3c2ccc2ccccc32)ccc1OCC(=O)Nc1ccc(C)cc1 (stereo not drawn)	i	27.9	i	i	i	i
CCCCOc1cccc(C2C(C(=O)c3ccc(C)o3)=C(O)C(=O)N2c2nnc(C)s2)c1 (stereo not drawn)	nt	nt	i	nt	i	i
CC(C)(C)N(Cc1ccccc1)C(=O)c1ccc(Cl)cc1[N+](=O)[O-]	i	i	i	i	i	i
